For assay [1], the target named is Cytochrome P450 1A2 (Homo sapiens) (UniProt P05177). Kind of assay: p450-cyp1a2 (AID 410; calls by dose curve; further: potency means the concentration at half of the fitted maximal effect). The method in brief: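 Read-out is luminescence from luciferin produced by CYP1A2 demethylation of Luciferin-ME (100uM, at Km). Detection reagent stopped the 60 min NADPH-dependent reaction; signals were normalized to 57 uM furafylline.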
In assay [2] the target is Glucocorticoid receptor (Homo sapiens) (UniProt P04150). Kind of assay: GR-GFP Redistribution (AID 450;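 active means compounds whose dose series gives a full or clear partial fitted curve of increased nuclear translocation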; further: potency means the concentration at half of the fitted maximal effect).
For assay [3] the target is unchanged. Kind of assay: GR-EFC Redistribution (AID 451; calls by dose curve; further: potency means the concentration at half of the fitted maximal effect). To be noted: CHO-K1 GR-EFC translocation, beta-gal luminescence, 2 h. The method in brief:
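Translocation of GR-ED fusion to nuclear EA restores b-gal, read by luminescence after 1 h room-temperature detection. Engineered CHO-K1 biosensor cells, 1,000/well, exposed 2 h at 37 C to titrations up to 46 uM final.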

The target of assay [4] is 3',5'-cyclic-AMP phosphodiesterase 4B (Homo sapiens) (UniProt Q07343). Kind of assay: qHTS Assay for Inhibitors of PDE-IV (AID 607; active means well fitted activation curve with a large enough effect in the main read-out, with a control signal flat, not every such curve was filed as active). The method in brief:
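ACTOne HEK293 cells carry a modified cAMP-gated CNG channel and express endogenous PDE4; plated 1000 cells/well, compounds up to 22.9 uM final. Membrane-potential dye fluorescence (ex 535/em 590) was read; parental cells received 10 uM forskolin + 100 uM RO 20-1724.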

Assay [5] addresses Cytochrome P450 2C9 (Homo sapiens) (UniProt P11712). Description: qHTS Assay for Inhibitors and Substrates of Cytochrome P450 2C9 (AID 883). Further: nearly all actives have a fitted effect of over 60% in size. Further: potency means the concentration at half of the fitted maximal effect. The method in brief: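 Luminescent read-out of deoxyluciferin hydroxylation, normalized to 57uM sulphaphenazole (AC100). Reaction: 10nM enzyme, 100uM Luciferin-H (equal to KM), 25mM KPO4, 10 min compound preincubation, then 60 min with NADPH regeneration, both at 37C.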
(In qHTS, concentration-response curves come from the screen itself.)

Assay [6] has as its target Cytochrome P450 2D6 (Homo sapiens) (UniProt P10635). Description: qHTS Assay for Inhibitors and Substrates of Cytochrome P450 2D6 (AID 891). Further: nearly all actives have a fitted effect of over 60% in size. Further: potency means the concentration at half of the fitted maximal effect. The method in brief:
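Luminescent read-out of luciferin formed by 5 nM human CYP2D6 demethylating 30 uM Luciferin-ME EGE (Km level) over 60 min at room temperature after NADPH regeneration addition. Data normalized to full inhibition by 1.43 uM quinidine.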

The target of assay [7] is Mitogen-activated protein kinase 10 (Mus musculus) (UniProt Q61831). Kind of assay: JNK3 AlphaScreen Assay (AID 530; active means well fitted curve in either direction with a large enough effect, not every such curve was filed as active;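 further: kinase came from lysate of stimulated human HepG2 cells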; further: potency means the concentration at half of the fitted maximal effect). The method in brief: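 Kinase buffer: 20 mM Tris-HCl pH 7.6, 10 mM MgCl2, 1 mM DTT, 0.1 mM Na3VO4, 0.01% Tween-20; ATP 10 uM. Substrate biotin-GST-cJun(1-79), enzyme from activated HepG2 lysates. Detection by Ser73 phospho-antibody AlphaScreen.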
The target of assay [8] is Cytochrome P450 2C19 (Homo sapiens) (UniProt P33261). Description: qHTS Assay for Inhibitors and Substrates of Cytochrome P450 2C19 (AID 899). Further: nearly all actives have a fitted effect of over 60% in size. Further: potency means the concentration at half of the fitted maximal effect. The method in brief:
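Luminescence readout of luciferin formed from 10uM Luciferin-H EGE (KM level) by 5 nM CYP2C19 in 50mM KPO4. 60 min NADPH-driven reaction at 37C after 10 min compound preincubation; data scaled to 57uM ketoconazole inhibition.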

Assay [9] has as its target Cytochrome P450 3A4 (Homo sapiens) (UniProt P08684). Kind of assay: qHTS Assay for Inhibitors and Substrates of Cytochrome P450 3A4 (AID 884). Further: nearly all actives have a fitted effect of over 50% in size. Further: potency means the concentration at half of the fitted maximal effect. The method in brief:
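Luminescent readout of luciferin produced by CYP3A4 (20 nM) dealkylation of Luciferin-PPXE, 25 uM (its KM). NADPH-driven reaction ran 60 min at RT after 10 min compound preincubation; data scaled to 57 uM ketoconazole as 100% inhibition.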

Assay [10] addresses DNA dC->dU-editing enzyme APOBEC-3G (Homo sapiens) (UniProt Q9HC16). Description: qHTS for inhibitors of Vif-A3G interactions: Validation (AID 588379). The method in brief:
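Yellow fluorescence (Ex 488, Em 500-530) of Vif-coexpressing HeLa A3G-eYFP cells, scanned by Acumen cytometer, reports blocked A3G degradation. Cells plated at 700/well overnight at 37 deg C before compound addition, then a further overnight compound incubation at 37 deg C.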

Assay [11] addresses Cytochrome P450 3A4 (Homo sapiens) (UniProt P08684). Kind of assay: qHTS Assay for Activators of Cytochrome P450 3A4 (AID 885). Further: nearly all actives have a fitted effect of over 65% in size. The method in brief: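 CYP3A4 activity: Luciferin-PPXE O-dealkylation, 25uM substrate, 200mM KPO4, RT throughout. Read-out is luciferase luminescence; higher values reflect activation.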

Values without a mark were called inactive. Inconclusive results are not listed. Activity calls are given as the source filed them. Unless noted, the call rests on the fitted dose curve; in most records, active means well fitted curve in the direction sought with a large enough effect; inconclusive means small, poorly fitted or top-dose-only effect, or another doubt; inactive means no such curve, though single readings can be large; an effect the other way counts as inactive or inconclusive.

Cytochrome P450 2D6 (Homo sapiens), sequence (P10635 whole entry, looked up): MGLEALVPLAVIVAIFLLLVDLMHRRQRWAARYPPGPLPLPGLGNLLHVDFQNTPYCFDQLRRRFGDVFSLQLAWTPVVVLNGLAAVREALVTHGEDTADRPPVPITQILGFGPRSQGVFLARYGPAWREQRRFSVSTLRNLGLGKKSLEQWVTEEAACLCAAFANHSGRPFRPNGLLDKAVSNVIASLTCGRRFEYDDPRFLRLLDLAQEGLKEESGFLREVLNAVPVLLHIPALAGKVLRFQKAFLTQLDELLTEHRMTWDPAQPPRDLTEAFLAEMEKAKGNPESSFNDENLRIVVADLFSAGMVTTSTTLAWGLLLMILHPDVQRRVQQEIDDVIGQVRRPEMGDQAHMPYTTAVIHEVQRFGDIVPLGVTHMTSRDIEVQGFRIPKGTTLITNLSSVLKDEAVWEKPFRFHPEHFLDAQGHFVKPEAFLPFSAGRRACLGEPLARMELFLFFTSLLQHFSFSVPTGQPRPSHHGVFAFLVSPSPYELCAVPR
Cytochrome P450 2C9 (Homo sapiens), sequence (P11712 whole entry, looked up): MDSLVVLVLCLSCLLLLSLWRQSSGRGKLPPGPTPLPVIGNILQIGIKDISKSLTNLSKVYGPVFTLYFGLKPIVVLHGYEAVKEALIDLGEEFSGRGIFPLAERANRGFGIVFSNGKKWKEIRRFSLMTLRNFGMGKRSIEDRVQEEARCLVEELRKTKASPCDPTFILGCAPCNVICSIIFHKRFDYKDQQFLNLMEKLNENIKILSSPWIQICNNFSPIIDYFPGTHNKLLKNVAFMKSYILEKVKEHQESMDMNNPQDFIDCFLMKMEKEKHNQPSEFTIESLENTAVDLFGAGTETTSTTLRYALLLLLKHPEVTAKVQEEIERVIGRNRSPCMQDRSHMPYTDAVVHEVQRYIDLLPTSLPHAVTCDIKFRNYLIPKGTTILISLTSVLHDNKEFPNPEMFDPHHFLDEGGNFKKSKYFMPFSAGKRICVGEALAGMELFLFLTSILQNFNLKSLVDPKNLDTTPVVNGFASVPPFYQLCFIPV
Glucocorticoid receptor (Homo sapiens), sequence (P04150 whole entry, looked up): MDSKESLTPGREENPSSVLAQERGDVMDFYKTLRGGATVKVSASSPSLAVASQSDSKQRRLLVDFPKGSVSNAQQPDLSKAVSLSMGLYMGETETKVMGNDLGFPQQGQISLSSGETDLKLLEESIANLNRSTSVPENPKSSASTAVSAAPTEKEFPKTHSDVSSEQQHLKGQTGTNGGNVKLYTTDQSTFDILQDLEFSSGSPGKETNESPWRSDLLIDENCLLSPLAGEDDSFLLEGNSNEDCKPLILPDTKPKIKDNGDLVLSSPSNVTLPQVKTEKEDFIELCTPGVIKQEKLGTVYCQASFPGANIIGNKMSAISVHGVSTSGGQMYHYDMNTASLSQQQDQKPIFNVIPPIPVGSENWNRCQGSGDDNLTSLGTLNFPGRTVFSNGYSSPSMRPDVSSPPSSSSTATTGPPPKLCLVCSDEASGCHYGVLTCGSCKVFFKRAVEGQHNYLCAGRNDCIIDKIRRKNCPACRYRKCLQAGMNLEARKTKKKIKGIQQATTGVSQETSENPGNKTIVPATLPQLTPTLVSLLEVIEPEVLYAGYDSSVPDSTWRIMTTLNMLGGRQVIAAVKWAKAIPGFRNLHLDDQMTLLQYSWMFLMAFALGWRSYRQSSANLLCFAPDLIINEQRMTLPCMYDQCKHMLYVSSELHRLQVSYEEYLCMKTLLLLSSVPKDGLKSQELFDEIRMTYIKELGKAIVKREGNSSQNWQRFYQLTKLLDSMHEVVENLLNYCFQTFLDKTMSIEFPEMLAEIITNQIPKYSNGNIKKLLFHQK
Cytochrome P450 3A4 (Homo sapiens), sequence (P08684 whole entry, looked up): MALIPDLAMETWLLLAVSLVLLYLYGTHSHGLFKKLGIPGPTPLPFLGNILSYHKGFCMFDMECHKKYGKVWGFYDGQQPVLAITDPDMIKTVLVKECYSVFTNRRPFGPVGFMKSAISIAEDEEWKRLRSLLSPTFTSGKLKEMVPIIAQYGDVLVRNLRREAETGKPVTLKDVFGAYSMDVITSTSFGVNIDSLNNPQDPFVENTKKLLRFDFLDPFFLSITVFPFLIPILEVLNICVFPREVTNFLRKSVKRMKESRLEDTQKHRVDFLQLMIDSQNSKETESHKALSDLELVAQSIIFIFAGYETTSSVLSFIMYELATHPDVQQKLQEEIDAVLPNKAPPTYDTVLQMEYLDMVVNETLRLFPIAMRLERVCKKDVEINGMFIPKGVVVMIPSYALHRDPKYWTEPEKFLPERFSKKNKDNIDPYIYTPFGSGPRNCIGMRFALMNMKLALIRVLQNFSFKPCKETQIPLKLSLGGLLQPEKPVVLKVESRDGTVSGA
3',5'-cyclic-AMP phosphodiesterase 4B (Homo sapiens), sequence (Q07343 whole entry, looked up): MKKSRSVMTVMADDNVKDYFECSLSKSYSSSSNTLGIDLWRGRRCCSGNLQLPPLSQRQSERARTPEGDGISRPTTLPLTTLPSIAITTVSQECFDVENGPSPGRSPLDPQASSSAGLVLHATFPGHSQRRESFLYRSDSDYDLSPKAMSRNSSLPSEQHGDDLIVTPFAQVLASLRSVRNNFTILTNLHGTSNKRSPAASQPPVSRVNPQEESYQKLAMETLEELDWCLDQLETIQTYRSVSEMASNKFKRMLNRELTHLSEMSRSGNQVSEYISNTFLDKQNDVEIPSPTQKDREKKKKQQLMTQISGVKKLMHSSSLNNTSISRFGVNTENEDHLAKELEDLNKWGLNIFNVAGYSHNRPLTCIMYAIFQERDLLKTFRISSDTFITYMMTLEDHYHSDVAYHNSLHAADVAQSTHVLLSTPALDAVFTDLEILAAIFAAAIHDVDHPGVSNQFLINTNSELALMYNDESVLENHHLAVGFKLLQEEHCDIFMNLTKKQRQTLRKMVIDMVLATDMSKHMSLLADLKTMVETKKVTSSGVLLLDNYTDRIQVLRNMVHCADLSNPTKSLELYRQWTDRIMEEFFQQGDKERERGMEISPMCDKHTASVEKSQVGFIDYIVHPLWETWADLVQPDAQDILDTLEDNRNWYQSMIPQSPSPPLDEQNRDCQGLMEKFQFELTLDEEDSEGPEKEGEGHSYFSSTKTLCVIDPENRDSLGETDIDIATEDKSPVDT
DNA dC->dU-editing enzyme APOBEC-3G (Homo sapiens), sequence (Q9HC16 whole entry, looked up): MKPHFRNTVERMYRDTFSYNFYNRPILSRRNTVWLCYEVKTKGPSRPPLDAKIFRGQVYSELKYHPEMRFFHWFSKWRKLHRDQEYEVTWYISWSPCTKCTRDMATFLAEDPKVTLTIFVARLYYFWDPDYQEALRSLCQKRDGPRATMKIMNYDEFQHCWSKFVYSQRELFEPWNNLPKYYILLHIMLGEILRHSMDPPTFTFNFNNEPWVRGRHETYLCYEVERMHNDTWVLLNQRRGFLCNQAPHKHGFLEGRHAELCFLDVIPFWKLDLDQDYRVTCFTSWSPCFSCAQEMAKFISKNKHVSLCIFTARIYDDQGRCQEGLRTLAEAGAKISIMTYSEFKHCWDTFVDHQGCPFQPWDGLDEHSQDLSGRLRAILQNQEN
Cytochrome P450 1A2 (Homo sapiens), sequence (P05177 whole entry, looked up): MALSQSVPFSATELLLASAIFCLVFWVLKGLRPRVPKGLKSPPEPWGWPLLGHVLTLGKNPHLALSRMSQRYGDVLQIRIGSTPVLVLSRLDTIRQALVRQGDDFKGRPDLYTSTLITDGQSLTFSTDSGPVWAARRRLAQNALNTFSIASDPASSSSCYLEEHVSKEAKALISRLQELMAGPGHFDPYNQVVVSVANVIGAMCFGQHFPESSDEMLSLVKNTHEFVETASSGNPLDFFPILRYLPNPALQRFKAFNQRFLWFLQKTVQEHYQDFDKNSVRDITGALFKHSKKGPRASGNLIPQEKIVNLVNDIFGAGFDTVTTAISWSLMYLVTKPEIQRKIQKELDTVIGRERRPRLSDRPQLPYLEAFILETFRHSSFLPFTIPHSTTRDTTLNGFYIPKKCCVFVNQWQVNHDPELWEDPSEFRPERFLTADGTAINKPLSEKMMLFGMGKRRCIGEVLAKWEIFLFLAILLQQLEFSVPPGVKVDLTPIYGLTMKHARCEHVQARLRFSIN
Cytochrome P450 2C19 (Homo sapiens), sequence (P33261 whole entry, looked up): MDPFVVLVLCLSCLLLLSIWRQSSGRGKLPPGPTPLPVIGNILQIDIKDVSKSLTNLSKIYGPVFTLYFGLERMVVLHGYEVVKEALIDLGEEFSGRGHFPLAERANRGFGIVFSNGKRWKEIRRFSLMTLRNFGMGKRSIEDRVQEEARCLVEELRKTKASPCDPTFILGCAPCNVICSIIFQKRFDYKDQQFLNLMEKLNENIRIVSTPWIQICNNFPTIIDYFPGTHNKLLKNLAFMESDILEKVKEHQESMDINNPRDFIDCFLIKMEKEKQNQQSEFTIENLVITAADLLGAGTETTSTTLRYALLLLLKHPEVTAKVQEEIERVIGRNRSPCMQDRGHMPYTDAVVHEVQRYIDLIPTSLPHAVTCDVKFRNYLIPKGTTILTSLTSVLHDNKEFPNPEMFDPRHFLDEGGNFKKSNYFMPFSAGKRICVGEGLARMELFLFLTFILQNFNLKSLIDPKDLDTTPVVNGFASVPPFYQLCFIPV

With `O=c1c(O)c(-c2ccc(O)c(O)c2)oc2c(OC[C@H]3O[C@@H](O)[C@@H](O)[C@H](O)[C@@H]3O)c(O)cc(O)c12`, the Potency result in assay [1], in assay [4], in [5] and in assay [6] was “inactive” each time. In addition, the Potency in assay [2] and in [3] was > 46 µM throughout.
`O=C1C=CC2=C3c4cc(O)c(O)cc4C[C@@]3(O)COC2=C1O`: the Potency is 39.8 µM (active) in [1]; > 46 µM in assay [2]; > 46 µM in assay [3]; 0.501 µM (active) in assay [7]; 3.98 µM (active) in assay [5]; 25.1 µM (active) in assay [6]. The Potency in [8] was 6.31 µM (active).
Consider `CC(=O)Oc1ccc(/C=C\C(=O)C[C@@H]2O[C@@H](Oc3cc(OC(C)=O)c4c(c3)O[C@@H](c3ccc(OC(C)=O)cc3)CC4=O)[C@H](OC(C)=O)[C@H](OC(C)=O)[C@@H]2OC(C)=O)cc1`, for which the Potency entry in assay [1], in assay [7], in [4], in assay [5], in assay [6] and in assay [8] was “inactive” in each case. The Potency in assay [2] and in assay [3] was > 46 µM in each case.
With `CC(=O)O[C@H]1CC[C@@]2(C)[C@@H](CC[C@@]3(C)[C@H]2C(=O)C=C2[C@H]4C[C@](C)(C(=O)OCCN5CCCCC5)CC[C@]4(C)CC[C@@]23C)C1(C)C`, the Potency result in assay [1], in assay [7], in assay [4], in assay [5], in assay [6] and in assay [8] was “inactive” each time. In addition, the Potency in assay [2] and in assay [3] was > 46 µM each time.
For `Cc1ccc2oc(-c3ccccc3)c(O)c(=O)c2c1`, the Potency in [1] was 0.398 µM (active); in assay [2] it was > 46 µM; in [3], > 46 µM. Moreover, the Potency result in assay [4], in assay [5], in [9], in [6] and in assay [8] was “inactive” each time. Also, the compound was called inactive in assay [10].
As to `COc1ccc2oc(-c3ccc(O)cc3)cc(=O)c2c1`, the Potency in [1] is 0.316 µM (active); in assay [2] it was > 46 µM; in [3], > 46 µM; in assay [5], 2.51 µM (active); in [9], 3.98 µM (active); in assay [6], 25.1 µM (active). The Potency result in assay [4] and in assay [11] was “inactive” in each case. Further, the compound was called inactive in [10].
With `O=c1cc(-c2ccccc2O)oc2c(O)c(O)ccc12`, the Potency was 2.51 µM (active) in assay [1]; > 46 µM in assay [2]; > 46 µM in assay [3]; 1.26 µM (active) in assay [5]; 15.8 µM (active) in [6]. Further, the Potency result in assay [4] and in assay [11] was “inactive” in each case. Besides, in assay [10], the result was inactive.
On to `CC1(C)CC[C@]2(C(=O)O)CC[C@]3(C)C(=CC[C@@H]4[C@@]5(C)CC[C@H](O)C(C)(C)[C@@H]5CC[C@@]43C)[C@@H]2C1`, for which the Potency entry in assay [1], in assay [7], in assay [5], in assay [6] and in [8] was “inactive” each time. In addition, the Potency in assay [2] and in assay [3] was > 46 µM in each case.
With `CC(C)C[C@H](NC(=O)[C@@H](NC(=O)N[C@@H](Cc1ccccc1)C(=O)O)[C@H]1CCN=C(N)N1)C(=O)N[C@H](C=O)Cc1ccccc1`, the Potency entry in assay [1], in [7], in assay [5] and in assay [6] was “inactive” in each case. Moreover, the Potency in assay [2] and in assay [3] was > 46 µM each time.

Values taken from PubChem BioAssay (NCATS).
